The structures appear in SMILES notation. Where “and” joins values, the source holds several entries; their conditions need not be identical. Equal values may be shown once. The panel holds about 83,000 compounds, 20% with a hit somewhere; the sample as a whole holds those more often.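 Step 1: grow cells in 96-well plates. Step 2: add test compound at a single concentration. Step 3: incubate 48 h. Step 4: record percent growth.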 Calls of active or inactive are those of the source. Rule for the calls: active = growth percent below 10; inactive = the rest.

Test systems include HCT-15 colon; HT29 colon; SNB-75 CNS; SNB-19 CNS; U251 CNS; PC-3 prostate; SK-MEL-5 melanoma; UACC-62 melanoma; LOX IMVI melanoma; SK-MEL-28 melanoma; SK-MEL-2 melanoma; EKVX NSCLC; SN12C renal; UO-31 renal; TK-10 renal; ACHN renal; CAKI-1 renal; A498 renal; CCRF-CEM leukemia; MOLT-4 leukemia.
Holding throughout (assay): NCI-60 one-dose screen, 48 h (100 = growth as untreated, 0 = no growth, -100 = all killed)
Holding throughout (settings): 10 µM unless noted

In the case of `CCOC(=O)c1ccc(Nc2ncnc3c2cnn3-c2cccc(F)c2)cc1`, the growth with HCT-15 colon was 102% (inactive); with HT29 colon it was 103% (inactive); in the experiment with SNB-75 CNS it was 82.1% (inactive); with SNB-19 CNS it was 96.9% (inactive); in the experiment with U251 CNS, 98% (inactive); in the experiment with PC-3 prostate, 97.3% (inactive). Further, the growth was 101% (inactive) in the experiment on SK-MEL-5 melanoma; 92.6% (inactive) in the experiment with UACC-62 melanoma; 93.2% (inactive) in the experiment on LOX IMVI melanoma; 110% (inactive) in the experiment on SK-MEL-28 melanoma; 114% (inactive) with SK-MEL-2 melanoma; 97.5% (inactive) in the experiment with EKVX NSCLC. In addition, the growth with SN12C renal was 95% (inactive); in the experiment with UO-31 renal, 72.1% (inactive); in the experiment on TK-10 renal, 115% (inactive); with ACHN renal, 96.5% (inactive); in the experiment on CAKI-1 renal, 84.8% (inactive); in the experiment with A498 renal, 99% (inactive). Besides, the growth was 95.6% (inactive) in the experiment with CCRF-CEM leukemia and 99.2% (inactive) with MOLT-4 leukemia.

For the compound `CCOC(=O)c1nc2c3ccccc3cnn2c1C(=O)c1ccc(OC)cc1`, the growth was 96.4% (inactive) with HCT-15 colon; 98.4% (inactive) in the experiment on HT29 colon; 88.6% (inactive) in the experiment on SNB-75 CNS; 90.7% (inactive) in the experiment with SNB-19 CNS; 89.9% (inactive) in the experiment on U251 CNS; 90.9% (inactive) in the experiment on PC-3 prostate. The growth with SK-MEL-5 melanoma was 97.1% (inactive); with UACC-62 melanoma it was 95.5% (inactive); in the experiment with LOX IMVI melanoma, 94% (inactive); in the experiment on SK-MEL-28 melanoma, 120% (inactive); with SK-MEL-2 melanoma, 107% (inactive); in the experiment with EKVX NSCLC, 89.7% (inactive). For the same compound, the growth with SN12C renal was 98.5% (inactive); in the experiment on UO-31 renal, 79.4% (inactive); in the experiment with TK-10 renal, 140% (inactive); in the experiment with ACHN renal it was 100% (inactive); with CAKI-1 renal, 86.9% (inactive); with A498 renal, 79.9% (inactive). The growth is 91.2% (inactive) in the experiment on CCRF-CEM leukemia and 88.7% (inactive) in the experiment with MOLT-4 leukemia.

Regarding `COc1ccc(/C(C)=C(\c2ccc(OCCN3CCOCC3)cc2)c2ccc(OC(=O)C3CCCCC3)cc2)cc1`, the growth with HCT-15 colon is 102% (inactive); with HT29 colon it was 102% (inactive); in the experiment on SNB-75 CNS it was 110% (inactive); in the experiment with SNB-19 CNS, 107% (inactive); in the experiment on U251 CNS it was 103% (inactive); with PC-3 prostate, 104% (inactive). In addition, the growth was 110% (inactive) in the experiment on SK-MEL-5 melanoma; 110% (inactive) in the experiment with UACC-62 melanoma; 102% (inactive) in the experiment with LOX IMVI melanoma; 106% (inactive) in the experiment on SK-MEL-28 melanoma; 104% (inactive) in the experiment on SK-MEL-2 melanoma; 107% (inactive) with EKVX NSCLC. Besides, the growth with SN12C renal was 113% (inactive); in the experiment with UO-31 renal, 101% (inactive); in the experiment on TK-10 renal it was 104% (inactive); in the experiment on ACHN renal, 98% (inactive); with CAKI-1 renal it was 101% (inactive); with A498 renal, 110% (inactive). The growth with CCRF-CEM leukemia is 111% (inactive); with MOLT-4 leukemia, 117% (inactive).

For `CCOc1ccc(N2C(N)=NC(N)=NC2(C)C)cc1`, the growth with HCT-15 colon is 99.9% (inactive); with HT29 colon, 2.75% (active) and 87.4% (inactive); in the experiment on SNB-75 CNS, -3.85% (active) and 82.7% (inactive); in the experiment with SNB-19 CNS, 40.3% (inactive) and 98.2% (inactive); with U251 CNS, 20% (inactive) and 68.6% (inactive); in the experiment on PC-3 prostate it was 16% (inactive) and 39.3% (inactive). Moreover, the growth in the experiment on SK-MEL-5 melanoma was 4.48% (active) and 102% (inactive); with UACC-62 melanoma, 41.4% (inactive) and 95.4% (inactive); in the experiment on LOX IMVI melanoma, 36.7% (inactive) and 90.1% (inactive); with SK-MEL-28 melanoma, 31.2% (inactive) and 113% (inactive); with SK-MEL-2 melanoma, -0.847% (active) and 107% (inactive); with EKVX NSCLC, 93.9% (inactive). Also, the growth with SN12C renal is 32.2% (inactive) and 96.9% (inactive); with UO-31 renal, 42% (inactive) and 96.6% (inactive); with TK-10 renal, 40.9% (inactive); in the experiment on ACHN renal it was 44.6% (inactive) and 102% (inactive); with CAKI-1 renal it was 13.3% (inactive) and 98.4% (inactive); in the experiment with A498 renal it was -5.18% (active) and 72.7% (inactive). The growth was 9.4% (active) and 79.8% (inactive) in the experiment with CCRF-CEM leukemia; 39.2% (inactive) and 81.5% (inactive) with MOLT-4 leukemia.

Regarding `O=C(Cn1cc(CN2CCN(c3ccnc4cc(Cl)ccc34)CC2)nn1)Nc1cccc([N+](=O)[O-])c1`, the growth with HCT-15 colon is 102% (inactive); in the experiment on HT29 colon it was 101% (inactive); in the experiment with SNB-75 CNS, 83.4% (inactive); in the experiment on SNB-19 CNS it was 90.3% (inactive); in the experiment on U251 CNS, 81.6% (inactive); in the experiment with PC-3 prostate, 58.5% (inactive). The growth in the experiment with SK-MEL-5 melanoma was 70.1% (inactive); with UACC-62 melanoma, 70.8% (inactive); in the experiment with LOX IMVI melanoma, 85.1% (inactive); in the experiment on SK-MEL-28 melanoma, 104% (inactive); with SK-MEL-2 melanoma, 97.1% (inactive); with EKVX NSCLC, 94.4% (inactive). Also, the growth was 92.9% (inactive) in the experiment with SN12C renal; 63.4% (inactive) in the experiment with UO-31 renal; 105% (inactive) with TK-10 renal; 87.7% (inactive) with ACHN renal; 76.4% (inactive) in the experiment on CAKI-1 renal; 90.7% (inactive) in the experiment with A498 renal. Also, the values for the growth in the experiment on CCRF-CEM leukemia and in the experiment on MOLT-4 leukemia were 33.8% (inactive) and 80% (inactive), respectively.

Turning to `Cc1ccc(-c2nc(C#N)c(S(=O)(=O)N(C)C)o2)cc1`, the growth was 19.7% (inactive) with HCT-15 colon; 97.7% (inactive) in the experiment on HT29 colon; 83.7% (inactive) in the experiment with SNB-75 CNS; 98.2% (inactive) in the experiment on SNB-19 CNS; 93.3% (inactive) in the experiment on U251 CNS; 103% (inactive) in the experiment with PC-3 prostate. Moreover, the growth with SK-MEL-5 melanoma was 92.5% (inactive); in the experiment on UACC-62 melanoma, 97.5% (inactive); with LOX IMVI melanoma it was 49.8% (inactive); in the experiment with SK-MEL-28 melanoma it was 102% (inactive); in the experiment with SK-MEL-2 melanoma it was 91.1% (inactive); with EKVX NSCLC, 106% (inactive). Moreover, the growth with SN12C renal is 75.2% (inactive); with UO-31 renal, 91.7% (inactive); in the experiment on TK-10 renal, 103% (inactive); with ACHN renal, -59.4% (active); in the experiment with CAKI-1 renal, 90% (inactive); in the experiment on A498 renal, 77% (inactive). The growth is -10.9% (active) in the experiment with CCRF-CEM leukemia and -22.8% (active) in the experiment on MOLT-4 leukemia.

With `COc1ccc(/C=C/C(=O)c2cc3c(N)c(C(=O)Nc4ccccc4Cl)sc3nc2C)cc1`, the growth is 54.2% (inactive) in the experiment on HCT-15 colon; 39.2% (inactive) in the experiment on HT29 colon; -6.43% (active) in the experiment with SNB-75 CNS; 44.7% (inactive) in the experiment on SNB-19 CNS; 31.7% (inactive) in the experiment on U251 CNS; 59.2% (inactive) in the experiment on PC-3 prostate. Also, the growth in the experiment on SK-MEL-5 melanoma was -56.1% (active); in the experiment on UACC-62 melanoma, -1.92% (active); with LOX IMVI melanoma, 48.2% (inactive); in the experiment with SK-MEL-28 melanoma it was 42% (inactive); in the experiment on SK-MEL-2 melanoma, 30.6% (inactive); in the experiment on EKVX NSCLC, 66.8% (inactive). The growth was 53.8% (inactive) in the experiment on SN12C renal; -10.2% (active) in the experiment on UO-31 renal; 20.4% (inactive) in the experiment with TK-10 renal; 10.2% (inactive) with ACHN renal; 31.9% (inactive) in the experiment with CAKI-1 renal; 30.9% (inactive) in the experiment on A498 renal. In addition, the growth in the experiment with CCRF-CEM leukemia is 58.9% (inactive); in the experiment on MOLT-4 leukemia, 36.2% (inactive).

Consider `Cc1ccc(S(=O)(=O)OC[C@@]2(C)CC[C@]3(C)CC[C@]4(C)C(=C3C2)C=C[C@@H]2[C@@]3(C)CCCNC(C)(C)[C@@H]3CC[C@]24C)cc1`, for which the growth is -74.5% (active) in the experiment on HCT-15 colon; -69.2% (active) with HT29 colon; 82.9% (inactive) with SNB-75 CNS; 47.8% (inactive) with SNB-19 CNS; -95.9% (active) with U251 CNS; 43.5% (inactive) in the experiment on PC-3 prostate. For the same compound, the growth in the experiment on SK-MEL-5 melanoma was 76.5% (inactive); in the experiment on UACC-62 melanoma, 61.1% (inactive); with LOX IMVI melanoma it was -99.2% (active); in the experiment with SK-MEL-28 melanoma, 96.7% (inactive); with SK-MEL-2 melanoma, 9.43% (active); in the experiment on EKVX NSCLC, 88.9% (inactive). Besides, the growth in the experiment with SN12C renal is 7.76% (active); in the experiment on UO-31 renal, 71.6% (inactive); in the experiment on TK-10 renal it was 68.6% (inactive); in the experiment on ACHN renal, -46.6% (active); in the experiment on CAKI-1 renal it was 1.61% (active); in the experiment with A498 renal, 104% (inactive). Further, the growth with CCRF-CEM leukemia is 0.849% (active); with MOLT-4 leukemia it was -24.8% (active).

For the origin of these results see PubChem BioAssay (NCI).
